From PubChem BioAssay (NCI)
About 83,000 compounds went through this panel and 20% of them were active in at least one assay; those are over-represented in the sample as a whole.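 Note: values are percent growth. 100 is the growth of untreated cells, values between 100 and 0 indicate rising inhibition; between -100 and 0 indicates cell death.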 Unmarked numbers belong to inactive results. Calls of active or inactive are those of the source.

System: IGROV1 ovarian
Assay: NCI-60 one-dose screen, 48 h (100 = growth as untreated, 0 = no growth, -100 = all killed)
Details: 10 µM
Description: Growth inhibition of the IGROV1 human tumor cell line is measured as a screen for anti-cancer activity. Cells are grown in 96 well plates and exposed to the test compound for 48 hours. Compounds are tested at a single concentration, which is 10^-5 M for most compounds. The reported endpoint is percent growth (GI% or GIPRCNT), where numbers from 0 - 100% represent growth inhibition, and numbers from -100% - 0 represent cell death. For example, a value of 40 represents 60% growth inhibition. A value of 0 means no net growth occurred over the course of the experiment. A value of -40 indicates 40% of cells at the beginning of the experiment died by the end of the experiment. A value of -100 means all cells are dead at the end of the experiment.
NCI-60 Human Tumor Cell Lines Screen was performed using the standard one-dose NCI protocol, which is described in more detail at https://dtp.cancer.gov/discovery_development/nci-60/default.htm.
Compounds with GIPRCNT values below 10 were considered active. Activity score was based on GIPRCNT using the following formula: […]
Score is 0 for GIPRCNT values of 100 or above, 50 for GIPRCNT values of 0, and 100 for GIPRCNT values of -100.

| Structure (SMILES) | growth |
| --- | --- |
| O=C1/C(=C\c2ccc(F)cc2)CN(C(=O)c2ccccc2F)C/C1=C\c1ccc(F)cc1 | -38.4% (active) |
| CCCCCCCCCCCCCC[n+]1ccc(C(N)=O)cc1 | 110% |
| FC(F)(F)c1ccc(-c2cnc(Cl)nc2N2CCC3(CC2)OCCO3)cc1 | 83.6% |
| CC(C)C[C@H](NC(=O)[C@H](Cc1cccc2ccccc12)NS(=O)(=O)c1cccc2cccnc12)B(O)O | -64.7% (active) |
| CCN1CCC2(CC1)OC(c1ccccc1)C(c1ccccc1)O2 (stereo not given) | 144% |
| FC(F)(F)c1ccc2nc(-c3nc(-c4ccccc4)n4ccccc34)[nH]c2c1 | 67.7% |
| O=C1NC(=O)N(Cc2ccccc2)CC1Br (stereo not given) | 56.9% |
| CN1CC[C@@H](c2c(O)cc(O)c3c(=O)cc(-c4ccccc4Cl)oc23)[C@@H](O)C1 | -37.1% (active) |
| O=C(Nc1ccccc1)Nc1cccc(-n2cc(-c3ccncc3)c(-c3ccc(O)c(Cl)c3)n2)c1 | 89.7% |
| O=C(Nc1cccc(-n2cc(-c3ccncc3)c(-c3ccc(O)c(Cl)c3)n2)c1)Nc1ccc(Cl)c(Cl)c1 | -0.387% (active) |
| CCN(CC)CCSCCN(CC)CC | 109% |
| Nc1c(C(=O)Nc2ccccc2Cl)sc2nc3c(cc12)C(=O)CCC3 | 62.9% |
| O=C(Nc1cccc(-n2cc(-c3ccncc3)c(-c3ccc(O)c(Cl)c3)n2)c1)c1ccc(Cl)c(Cl)c1 | 60.7% |
| CC(=O)c1cc(Br)ccc1O | 136% |
| COc1ccc(-c2cc(/C=C/C(=O)c3cc(OC)c(OC)c(OC)c3)[nH]n2)cc1OC | -9.4% (active) |
| CCN(CC)CCC(CNc1c(C)cnc2cc(Cl)ccc12)c1ccc(Cl)c(Cl)c1 (stereo not given) | 33.2% |
| COc1ccc2c(c1)C(=O)c1c-2c(OCCN2CCCCC2)nc2ccc(OC)cc12 | 4.11% (active) |
| CC(=O)N1N=C(c2ccc(Cl)cc2)CC1c1sc(Cl)nc1Cl (stereo not given) | 59.1% |
| CCCCCCCCCCCCCCCCCC(=O)OCCCCCCC | 111% |
| NC1=NC(=O)C(c2ccccc2)(c2ccccc2)S1 | 115% |

| Structure (SMILES) | growth |
| --- | --- |
| CN(C)c1ccc(/C=C/C=N/NC(=O)c2cc(O)c(O)c(O)c2)cc1 | 100% |
| O=C1/C(=C\c2ccccc2)CN(C(=O)c2ccccc2F)C/C1=C\c1ccccc1 | -11.2% (active) |
| c1ccc(CO[C@H]2CO[C@H]3[C@@H]2OC[C@H]3OCc2ccccc2)cc1 | 92.3% |
| Cc1cc(O)c(C(C)(C)C)cc1Sc1cc(C(C)(C)C)c(O)cc1C | 39.1% |
| CN(C)CCN=c1nc2c(c(N)n1-c1ccccc1)c(=S)n(-c1ccccc1)c(=S)n2-c1ccccc1 | 36.3% |
| O=C(O)c1ccc(P(=O)(O)O)c([N+](=O)[O-])c1 | 119% |
| COc1cc(-c2cc(-c3cc4c([nH]c5ccccc54)c(-c4cc(OC)c(OC)c(OC)c4)n3)cc(-c3ccccc3)n2)cc(OC)c1OC | 74.6% |
| Cc1nc2oc3ccccc3c(=O)c2cc1C(=O)NCc1ccccc1 | 102% |
| CCC(=O)N1C/C(=C/c2ccc(Cl)cc2)C(=O)/C(=C/c2ccc(Cl)cc2)C1 | -66.1% (active) |
| CC1=C(N2CCOCC2)C(N2CCOCC2)=C(C)C(=O)C1=O | 101% |
| CCN(CC)CCN1CC(=O)Nc2cc(Cl)ccc21 | 99.9% |
| Nc1ccc2cc(S(=O)(=O)O)cc(O)c2c1N=Nc1ccc(F)cc1 | 120% |
| Nc1nccc(Nc2ccccc2)n1 | 127% |
| Cc1ccc(NC(=O)Nc2cccnc2)cc1NC(=O)Nc1cccnc1 | 68.5% |
| O=C(NN1C(=O)CSC1c1ccc(Cl)cc1)c1cccnc1 (stereo not given) | 112% |
| C[C@]12CC[C@@H]3c4ccc(O)cc4C[C@@H](O)[C@H]3[C@@H]1CC[C@@H]2O | 99.7% |
| Cc1ccc(C(=O)N2C/C(=C/c3ccc(F)cc3)C(=O)/C(=C/c3ccc(F)cc3)C2)cc1 | 102% |
| CCCCCC(=O)c1ccc(OCCCN2CCN(C(=O)OCC)CC2)cc1 | 112% |
| COc1ccc(C(=O)/C=C/c2cc(-c3cc(OC)c(OC)c(OC)c3)n[nH]2)cc1 | 43.2% |
| O=C(CC(C(=O)c1ccccc1)N1CCOCC1)c1ccccc1 (stereo not given) | 106% |
